# The panel holds about 83,000 compounds, 20% with a hit somewhere; the sample as a whole holds those more often.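 A percent growth of 40 corresponds to 60% growth inhibition; 0 means no net growth; -100 means all cells died. Active threshold: below 10.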 A number with no mark means an inactive call. Activity calls are given as the source filed them.
# Tests used:
# Assay in all cases: NCI-60 one-dose screen, 48 h (100 = growth as untreated, 0 = no growth, -100 = all killed)
# Conditions in all cases: 10 µM unless noted
# NCI-H23 lung = tested on: NCI-H23 lung
# NCI-H226 lung = tested on: NCI-H226 lung
# NCI-H322M lung = tested on: NCI-H322M lung
# HOP-62 NSCLC = tested on: HOP-62 NSCLC
# NCI-H460 lung = tested on: NCI-H460 lung
# HOP-92 NSCLC = tested on: HOP-92 NSCLC
# NCI-H522 lung = tested on: NCI-H522 lung
# A549/ATCC NSCLC = tested on: A549/ATCC NSCLC
# 786-0 renal = tested on: 786-0 renal
# COLO 205 colon = tested on: COLO 205 colon
SMILES,growth (NCI-H23 lung),growth (NCI-H226 lung),growth (NCI-H322M lung),growth (HOP-62 NSCLC),growth (NCI-H460 lung),growth (HOP-92 NSCLC),growth (NCI-H522 lung),growth (A549/ATCC NSCLC),growth (786-0 renal),growth (COLO 205 colon)
COc1ccc(-c2c(C(N)=O)c(N)n(Cc3nc4ccccc4[nH]3)c(=O)c2C#N)c(OC)c1,93.1%,94.5%,97.3%,94.9%,105%,101%,95.2%,102%,103%,117%
CCCCCN1C(=O)/C(=c2\sc3n(c2=O)C2C(NN=3)N(CC)C(=O)N2CC)c2cccc(C)c21 (stereo not given),70%,42.4%,82.7%,44.2%,30.9%,70.2%,30.4%,68.6%,76%,38.7%
Oc1[nH]c2ccc(Cl)cc2c1N=Nc1nc(N=Nc2c(O)[nH]c3ccc(Cl)cc23)nc(N2CCOCC2)n1,17.2%,57.3%,78.1%,37.6%,88.2%,26%,5.09% (active),101%,73.7%,48.7%
O=C1c2ccccc2C23C(=C(c4cncnc4)c4ccccc42)CCCN13 (stereo not given),102%,97.4%,107%,108%,104%,90.9%,92.6%,98.9%,96.8%,121%
C/C(=C(/C)C1CC1CCNC1CCC(NC(=O)OC(C)(C)C)CC1)c1ccccc1 (stereo not given),70.8%,80.1%,89.2%,84.4%,57.6%,54.8%,68.6%,73.4%,65.6%,-56% (active)
COC(=O)[C@@H](Cc1c[nH]c2ccccc12)NC(=O)CCCCOc1cc(O)c2c(=O)cc(-c3ccccc3)oc2c1,35.2%,88.8%,95.8%,96.2%,94.4%,60.6%,86.7%,86.7%,97%,90.4%
Cc1ccc(-c2cc3nc(C(Cl)Cl)nc(-c4ccc(S(=O)(=O)N(C)C)cc4)n3n2)cc1,90.9%,87.7%,107%,77.9%,93.5%,128%,89.7%,88.4%,97.9%,98.1%
CCCCN1C(=O)/C(=c2\sc3n(c2=O)C2C(NN=3)N(CC)C(=O)N2CC)c2cccc(C)c21 (stereo not given),49.7%,36.6%,52.7%,46.8%,18.8%,71.1%,39.4%,57.1%,63.3%,24.6%
COc1cccc2c1[C@H](OC)[C@]13O[C@@]1(C2=O)[C@H](O)[C@H](C)[C@@](O)(C(=O)[C@@H]1O[C@H]1C)[C@@H]3O,-63.9% (active),-54.4% (active),1.69% (active),-26% (active),-33.2% (active),-16.8% (active),-31.9% (active),-16.7% (active),-16.9% (active),-44.9% (active)
COc1ccc(/C(=N\N=C(N)N)c2ccc(Cl)cc2)cc1OC,87.2%,88.6%,79.6%,69.1%,78%,-0.241% (active),74.3%,76.1%,59.2%,80%
CCOC(=O)c1c(NC(=O)c2cccc(C(F)(F)F)c2)sc2c1CCC(=O)C2,16%,71.8%,95.1%,31.8%,27.9%,29.9%,-4% (active),28.9%,98.4%,15.8%
Brc1cccc(-c2cc(-c3ccc4c(c3)OC=CO4)[nH]n2)c1,58.2%,78%,49.8%,58.1%,15.1%,96.3%,29.4%,37.5%,70.4%,36.1%
CCNC(=O)Oc1ccc(/C(=C(/C)c2ccc(Cl)cc2)c2ccc(OCCN3CCCCCC3)cc2)cc1,22.1%,80.9%,75.9%,-19.9% (active),-62.3% (active),60%,82.4%,43.9%,22.5%,-74.5% (active)
CC(Nc1ncnc2ccc(-c3cnc(N)nc3)cc12)c1ccccc1 (stereo not given),50.3%,20.6%,2.74% (active),31.2%,35.1%,-0.545% (active),11.9%,32.7%,23.7%,49.6%
COc1ccc(/C=N/NC(=O)CSc2nc(-c3cnccn3)cc(-c3cccs3)c2C#N)cc1OC,66.6%,47%,91.9%,77.1%,56.2%,37.8%,76.5%,74.8%,53.1%,107%
Cc1ccc(C(=O)CSc2nnc(-c3ccc(-c4ccc(Cl)cc4)nc3C)o2)cc1,93%,88.6%,95.8%,92.5%,107%,88%,91.7%,106%,104%,117%
C=CCSC1=NC2C(N(CC)C(=O)N2CC)N1/N=C/C=C/c1ccccc1OC (stereo not given),84%,78.3%,102%,80.7%,84.3%,68.4%,57.2%,69.8%,98.5%,83.1%
CC(=O)OCCCCN1C=C/C(=C\C(=O)n2ccc3ccccc32)c2ccccc21,96.2%,88.5%,98.7%,108%,102%,97.6%,99.1%,113%,107%,108%
COc1cc(-c2nc(-c3ccccc3)[nH]c2-c2ccnc(NCCCNS(=O)(=O)c3cccc(F)c3)n2)ccc1F,101%,83.9%,102%,130%,94.2%,134%,85.4%,87.1%,98.4%,93%
OCC(Nc1ncnc2ccc(-c3cnc4cnccn34)cc12)c1ccccc1 (stereo not given),57.8%,67.5%,40%,79.8%,89.4%,59.3%,43.5%,74.2%,64.4%,98.2%
Cn1c(SCC(=O)c2ccco2)nc2ccccc2c1=O,97.4%,79.5%,91.8%,99.7%,101%,90.6%,101%,108%,110%,118%
Cc1ccc2c(n1)C(=O)C(Cl)=C(Nc1ccc(C(C)C)cc1)C2=O,-56.9% (active),61.4%,84.4%,126%,79.7%,17.1%,-13.7% (active),67.8%,75.6%,111%
C#CCOc1cccc(-c2nc(N)nc(Nc3ccccc3SSc3ccccc3Nc3nc(N)nc(-c4cccc(OCC#C)c4)n3)n2)c1,-6.17% (active),1.74% (active),80.9%,-63.2% (active),-15.7% (active),87.6%,79.8%,-39.7% (active),96.9%,114%
C=C(C)[C@@H]1CC[C@]2(C(=O)NC3CCCCC3)CC[C@]3(C)[C@H](CC[C@@H]4[C@@]5(C)CC[C@H](N)C(C)(C)[C@@H]5CC[C@]43C)[C@@H]12,106%,94.2%,108%,104%,98.7%,73.1%,93.2%,91.9%,84.6%,52.9%
O=C(CSc1cc[n+](CCCCO)c2ccccc12)n1ccc2ccccc21,95.8%,89.6%,96.8%,91.8%,99.2%,103%,99.4%,103%,108%,106%
CC1(C)CC[C@]23CC[C@]4(C)[C@H](CC[C@@H]5[C@@]6(C)CC[C@H](N)C(C)(C)[C@@H]6CC[C@]54C)[C@H]2[C@H]1OC3,88.8%,96.6%,93.6%,96.1%,-34.8% (active),69.3%,99%,24.3%,-60.4% (active),-40.4% (active)
